One test deals with DDR2. The conditions noted are these: concentration: 1 μM, replicates: in singlicate, n = 1.
The next test concerns T1, DLK.
T1 construct: gene MAP3K12
The note with it: concentration: 1 μM, replicates: in singlicate, n = 1.

In the next test the test system is T2, DMPK2.
T2 construct: gene CDC42BPG
The conditions noted are these: concentration: 1 μM, replicates: in singlicate, n = 1.

The subject of a further test is DMPK. The conditions noted are these: concentration: 1 μM, replicates: in singlicate; n = 1.
The subject of another test is T3, DRAK1.
T3 construct: gene STK17A
The note with it: concentration: 1 μM, replicates: in singlicate; n = 1.

Another test relates to T4, DRAK2.
T4 construct: gene STK17B
The conditions noted are these: concentration: 1 μM, replicates: in singlicate, n = 1.

The next test relates to DYRK1A. The note with it: concentration: 1 μM, replicates: in singlicate; n = 1.
A further test has as its system DYRK1B. The note with it: concentration: 1 μM, replicates: in singlicate, n = 1.
In the next test the test system is DYRK2. The conditions noted are these: concentration: 1 μM, replicates: in singlicate; n = 1.
The subject of another test is EGFR. The note with it: concentration: 1 μM, replicates: in singlicate, n = 1.

Values joined by “and” are separate entries in the source; they are usually repeats but may differ in a detail not shown here. Identical values can stand only once. Like-named read-outs stand apart in the source and are kept apart here.
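Note: KINOMEscan kinase panel screen.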

For the compound `Clc1cc(Nc2ncnc3cc[nH]c23)ccc1OCc1ccccn1`, the “%Inh” value in the test with DDR2 is recorded as 0%; in the test with DLK it was 40%; with DMPK2, 0%; in the test on DMPK it was 9%; in the test with DRAK1, 48%; in the test with DRAK2, 20%. Also, the “%Inh” value was 0% in the test on DYRK1A, 17% in the test on DYRK1B, 17% in the test with DYRK2 and 99.9% with EGFR.

On to `COc1ccc(Nc2nccc(N3CCC(NC(=O)Nc4ccc5c(c4)OCO5)C3)n2)cc1` (stereo not drawn) [GSK1379745], for which the “%Inh” value in the test on DDR2 came out at 21%; in the test with DLK, 35%; with DMPK2, 20%; with DMPK, 0%; in the test with DRAK1, 0%; in the test on DRAK2, 0%. The “%Inh” value in the test with DYRK1A was found to be 8%; with DYRK1B, 5%; in the test on DYRK2, 7%; in the test with EGFR, 25%.

For the compound `CC(=O)Nc1n[nH]c2ncc(-c3ccccc3)cc12` [SB-548492], the “%Inh” value is 11% in the test with DDR2; 0% in the test with DLK; 0% with DMPK2; 0% in the test on DMPK; 20% in the test on DRAK1; 0% in the test on DRAK2. Moreover, the “%Inh” value was 32% in the test on DYRK1A, 0% with DYRK1B, 24% in the test on DYRK2 and 3% in the test with EGFR.

Regarding `Nc1nccc2scc(-c3ccc4c(c3)CCN4C(=O)Cc3cc(F)ccc3F)c12` [GSK2587663], the “%Inh” value came out at 1% with DDR2; 21% in the test on DLK; 13% with DMPK2; 0% in the test on DMPK; 3% with DRAK1; 5% with DRAK2. Besides, the “%Inh” value in the test on DYRK1A is 0%; in the test with DYRK1B, 12%; in the test with DYRK2, 5%; with EGFR, 21%.

As for `Oc1ccc2ncnc(Nc3ccc(OCc4ccccc4)cc3)c2c1` [GI262866], the “%Inh” value in the test with DDR2 is recorded as 7%; in the test with DLK, 11%; with DMPK2 it was 0%; with DMPK, 0%; in the test on DRAK1, 0%; with DRAK2, 0%. Further, the “%Inh” value was 16% in the test on DYRK1A, 0% in the test on DYRK1B, 18% in the test on DYRK2 and 100% in the test on EGFR.

On to `OCCOCCn1ccc2ncnc(Nc3ccc(Oc4cccc(Cl)c4)c(Cl)c3)c21`, for which the “%Inh” value in the test on DDR2, with DLK, in the test with DMPK2, in the test on DMPK, with DRAK1 and in the test with DRAK2 was 0% in each case. In addition, the “%Inh” value with DYRK1A amounted to 0%; in the test on DYRK1B, 0%; with DYRK2, 0%; in the test on EGFR, 100%.

In the case of `COc1cc2c(Nc3cccc(NC(=O)c4ccccc4)c3)ncnc2cc1OCCCN1CCOCC1` [GSK223810], the “%Inh” value worked out at 16% with DDR2; 13% in the test with DLK; 0% in the test with DMPK2; 0% in the test on DMPK; 11% in the test with DRAK1; 0% with DRAK2. Moreover, the “%Inh” value was determined as 0% in the test with DYRK1A, 15% in the test with DYRK1B, 33% with DYRK2 and 87% in the test on EGFR.

Turning to `O=C(c1ccc(-c2cc(-c3c[nH]nc3-c3ccccn3)ccn2)cc1)N1CCCC1` [GW792479], the “%Inh” value came out at 24% in the test on DDR2; 0% in the test with DLK; 0% in the test on DMPK2; 0% with DMPK; 0% with DRAK1; 10% in the test with DRAK2. The “%Inh” value worked out at 0% in the test with DYRK1A, 0% in the test with DYRK1B, 0% in the test with DYRK2 and 27% in the test with EGFR.

For `FC(F)(F)c1ccc(-c2nn3ncccc3c2-c2ccnc(Nc3cccc(C(F)(F)F)c3)n2)cc1` [GW828205], the “%Inh” value in the test on DDR2 came out at 25%; with DLK, 7%; with DMPK2, 0%; in the test on DMPK, 7%; in the test with DRAK1 it was 0%; in the test with DRAK2, 18%. In addition, the “%Inh” value turned out to be 0% with DYRK1A, 41% with DYRK1B, 31% with DYRK2 and 11% in the test on EGFR.

For `Cn1ccc2ncnc(Nc3ccc(Oc4cccc(Cl)c4)c(Cl)c3)c21`, the “%Inh” value in the test with DDR2 turned out to be 4%; in the test with DLK, 0%; with DMPK2, 5%; in the test on DMPK, 0%; in the test on DRAK1, 4%; in the test with DRAK2 it was 1%. Also, the “%Inh” value stood at 22% in the test on DYRK1A, 55% in the test with DYRK1B, 33% in the test with DYRK2 and 100% in the test on EGFR.

As for `Cc1ccc(NC(=O)c2cccc(C#N)c2)cc1-c1ccc(C(=O)Nc2ccncc2)cc1` [GSK1398463], the “%Inh” value is on record as 82% in the test on DDR2; 0% with DLK; 6% in the test on DMPK2; 0% in the test on DMPK; 0% in the test with DRAK1; 1% in the test on DRAK2. Further, the “%Inh” value in the test on DYRK1A is listed as 31%; in the test with DYRK1B, 19%; in the test with DYRK2, 19%; in the test with EGFR, 36%.

Consider `COC(=O)c1c(-c2ccccc2)c2cc(Cl)ccc2c(=O)n1Cc1ccc(S(C)(=O)=O)cc1`, for which the “%Inh” value with DDR2 is on record as 5%; in the test with DLK, 0%; with DMPK2 it was 0%; with DMPK it was 0%; with DRAK1, 0%; in the test on DRAK2, 3%. Besides, the “%Inh” value in the test with DYRK1A is 17%; in the test on DYRK1B, 10%; in the test with DYRK2 it was 44%; in the test on EGFR, 6%.

As to `COc1ccc(Nc2nccc(N3CCC(NC(=O)c4cccc(NC(C)=O)c4)C3)n2)cc1` (stereo not drawn) [GSK1379732], the “%Inh” value in the test on DDR2 was 41%; with DLK, 33%; with DMPK2 it was 0%; in the test on DMPK it was 13%; in the test with DRAK1, 24%; with DRAK2, 0%. In addition, the “%Inh” value in the test with DYRK1A came out at 8%; in the test with DYRK1B it was 87%; in the test on DYRK2 it was 7%; with EGFR, 16%.

`CC(C)N1CCC(n2cnc(-c3ccc(F)cc3)c2-c2ccnc(N)n2)CC1` [SB-223132]: the “%Inh” value in the test with DDR2 came out at 38%; in the test with DLK it was 0%; in the test with DMPK2, 11%; in the test with DMPK, 0%; in the test with DRAK1, 7%; in the test on DRAK2, 7%. Besides, the “%Inh” value in the test with DYRK1A turned out to be 0%; in the test on DYRK1B, 5%; in the test on DYRK2, 0%; in the test with EGFR it was 10%.

As for `O=c1cc(N2CCOCC2)nc2n(Cc3cccc(Cl)c3)ccn12` [GSK2296823], the “%Inh” value in the test on DDR2, with DLK, with DMPK2, in the test on DMPK, in the test on DRAK1 and in the test on DRAK2 was 0% each time. Also, the “%Inh” value with DYRK1A came out at 28%; with DYRK1B it was 0%; in the test with DYRK2 it was 9%; in the test on EGFR, 20%.

As to `CS(=O)(=O)CCNCc1ccc(-c2ccc3ncnc(Nc4ccc(OCc5ccccc5)c(Cl)c4)c3c2)o1.Cl` [GW574783], the “%Inh” value came out at 39% with DDR2; 25% in the test with DLK; 2% in the test with DMPK2; 16% in the test on DMPK; 16% with DRAK1; 0% in the test on DRAK2. Moreover, the “%Inh” value is recorded as 0% in the test on DYRK1A, 0% with DYRK1B, 0% in the test on DYRK2 and 100% in the test with EGFR.

Regarding `Fc1ccc(Nc2nccc(-c3c(-c4ccc(Cl)cc4)nn4ncccc34)n2)cc1F` [GW829058], the “%Inh” value in the test on DDR2 came out at 18%; in the test on DLK, 20%; in the test with DMPK2, 0%; in the test with DMPK, 21%; in the test with DRAK1, 5%; in the test on DRAK2, 0%. Moreover, the “%Inh” value was determined as 0% in the test with DYRK1A, 11% in the test with DYRK1B, 40% in the test with DYRK2 and 24% in the test on EGFR.

Turning to `Nc1nc(-c2ccccn2)c(-c2ccnc3ccccc23)s1` [GW548057], the “%Inh” value was 33% in the test on DDR2; 45% with DLK; 10% in the test with DMPK2; 0% in the test with DMPK; 0% with DRAK1; 3% with DRAK2. Further, the “%Inh” value with DYRK1A stood at 1%; in the test with DYRK1B it was 0%; with DYRK2, 9%; in the test on EGFR, 16%.

Turning to `COc1ccc(-c2nc3n(c2-c2ccncc2)CCC3)cc1` [SKF-104493], the “%Inh” value is 31% and 51% in the test on DDR2 (1 µM); 0% and 20% in the test with DLK (1 µM); 0% and 15% in the test with DMPK2 (1 µM); 2% and 0% in the test on DRAK2 (1 µM); 0% and 5% in the test with DYRK1B (1 µM); 0% and 15% in the test with EGFR (1 µM).

For the origin of these results see publication PMC5540273 (PLoS ONE, 2017).
